# Test results published in publication doi:10.1101/2024.03.05.583629.
# Target: pT7_6His-AlfaTag-HOXD13 (human, UniProt P35453 263-343)
# Assay: PADIT-seq
# Details: dsDNA, one strand shown
# Chain of pT7_6His-AlfaTag-HOXD13 (P35453 263-343): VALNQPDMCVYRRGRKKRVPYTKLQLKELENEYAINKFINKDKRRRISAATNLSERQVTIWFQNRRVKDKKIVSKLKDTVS
row,Sequence,binding signal
1,CTCGAGGATATCAAGATCTGGCCTCGGCCGCCCAGTCGGAACCTCTAGCTAGCCGACTCACTATAGGGATAATCGCCCTGAGCAAAGACC,-0.955 ± 0.134 log2FC
2,CTCGAGGATATCAAGATCTGGCCTCGGCGTTTTACATGGAACCTCTAGCTAGCCGACTCACTATAGGGATAATCGCCCTGAGCAAAGACC,2.03 ± 0.0856 log2FC
3,CTCGAGGATATCAAGATCTGGCCTCGGCCTTTTACTCGGAACCTCTAGCTAGCCGACTCACTATAGGGATAATCGCCCTGAGCAAAGACC,0.504 ± 0.0906 log2FC
4,CTCGAGGATATCAAGATCTGGCCTCGGCGTTTTAAGAGGAACCTCTAGCTAGCCGACTCACTATAGGGATAATCGCCCTGAGCAAAGACC,2.61 ± 0.088 log2FC
5,CTCGAGGATATCAAGATCTGGCCTCGGCCAATGGGCGGGAACCTCTAGCTAGCCGACTCACTATAGGGATAATCGCCCTGAGCAAAGACC,-0.903 ± 0.11 log2FC
6,CTCGAGGATATCAAGATCTGGCCTCGGCATTTTACCTGGAACCTCTAGCTAGCCGACTCACTATAGGGATAATCGCCCTGAGCAAAGACC,-0.0491 ± 0.129 log2FC
7,CTCGAGGATATCAAGATCTGGCCTCGGCCTTTTAACTGGAACCTCTAGCTAGCCGACTCACTATAGGGATAATCGCCCTGAGCAAAGACC,1.7 ± 0.0719 log2FC
8,CTCGAGGATATCAAGATCTGGCCTCGGCGTTTTAGCGGGAACCTCTAGCTAGCCGACTCACTATAGGGATAATCGCCCTGAGCAAAGACC,-0.00405 ± 0.124 log2FC
9,CTCGAGGATATCAAGATCTGGCCTCGGCATAATAAAAGGAACCTCTAGCTAGCCGACTCACTATAGGGATAATCGCCCTGAGCAAAGACC,2.68 ± 0.0776 log2FC
10,CTCGAGGATATCAAGATCTGGCCTCGGCATTTTAAGGGGAACCTCTAGCTAGCCGACTCACTATAGGGATAATCGCCCTGAGCAAAGACC,1.95 ± 0.0802 log2FC
11,CTCGAGGATATCAAGATCTGGCCTCGGCGTACTAAAAGGAACCTCTAGCTAGCCGACTCACTATAGGGATAATCGCCCTGAGCAAAGACC,0.47 ± 0.0814 log2FC
12,CTCGAGGATATCAAGATCTGGCCTCGGCTCATTAAAAGGAACCTCTAGCTAGCCGACTCACTATAGGGATAATCGCCCTGAGCAAAGACC,2.97 ± 0.0761 log2FC
13,CTCGAGGATATCAAGATCTGGCCTCGGCAACTGGGCGGGAACCTCTAGCTAGCCGACTCACTATAGGGATAATCGCCCTGAGCAAAGACC,-0.923 ± 0.12 log2FC
14,CTCGAGGATATCAAGATCTGGCCTCGGCTTTTTATTCGGAACCTCTAGCTAGCCGACTCACTATAGGGATAATCGCCCTGAGCAAAGACC,1.86 ± 0.0775 log2FC
15,CTCGAGGATATCAAGATCTGGCCTCGGCTTCCTAAAAGGAACCTCTAGCTAGCCGACTCACTATAGGGATAATCGCCCTGAGCAAAGACC,-0.635 ± 0.152 log2FC
16,CTCGAGGATATCAAGATCTGGCCTCGGCTTTTTAGTAGGAACCTCTAGCTAGCCGACTCACTATAGGGATAATCGCCCTGAGCAAAGACC,1.62 ± 0.0952 log2FC
17,CTCGAGGATATCAAGATCTGGCCTCGGCTGGATAAAAGGAACCTCTAGCTAGCCGACTCACTATAGGGATAATCGCCCTGAGCAAAGACC,-0.165 ± 0.087 log2FC
18,CTCGAGGATATCAAGATCTGGCCTCGGCAGTATAAAAGGAACCTCTAGCTAGCCGACTCACTATAGGGATAATCGCCCTGAGCAAAGACC,1.92 ± 0.0665 log2FC
19,CTCGAGGATATCAAGATCTGGCCTCGGCGCGCGCGCGGGAACCTCTAGCTAGCCGACTCACTATAGGGATAATCGCCCTGAGCAAAGACC,-1.01 ± 0.148 log2FC
20,CTCGAGGATATCAAGATCTGGCCTCGGCTCGCTAAAAGGAACCTCTAGCTAGCCGACTCACTATAGGGATAATCGCCCTGAGCAAAGACC,0.138 ± 0.111 log2FC

row,Sequence,binding signal
1,CTCGAGGATATCAAGATCTGGCCTCGGCACCCTAAAAGGAACCTCTAGCTAGCCGACTCACTATAGGGATAATCGCCCTGAGCAAAGACC,0.642 ± 0.0968 log2FC
2,CTCGAGGATATCAAGATCTGGCCTCGGCCGCCCAATAGGAACCTCTAGCTAGCCGACTCACTATAGGGATAATCGCCCTGAGCAAAGACC,-0.536 ± 0.118 log2FC
3,CTCGAGGATATCAAGATCTGGCCTCGGCTGCGTAAAAGGAACCTCTAGCTAGCCGACTCACTATAGGGATAATCGCCCTGAGCAAAGACC,1.22 ± 0.0881 log2FC
4,CTCGAGGATATCAAGATCTGGCCTCGGCTCAATAAAAGGAACCTCTAGCTAGCCGACTCACTATAGGGATAATCGCCCTGAGCAAAGACC,2.74 ± 0.0786 log2FC
5,CTCGAGGATATCAAGATCTGGCCTCGGCTTTTTAAGCGGAACCTCTAGCTAGCCGACTCACTATAGGGATAATCGCCCTGAGCAAAGACC,0.814 ± 0.0936 log2FC
6,CTCGAGGATATCAAGATCTGGCCTCGGCTTTTTATCTGGAACCTCTAGCTAGCCGACTCACTATAGGGATAATCGCCCTGAGCAAAGACC,0.754 ± 0.104 log2FC
7,CTCGAGGATATCAAGATCTGGCCTCGGCTTTTTACTCGGAACCTCTAGCTAGCCGACTCACTATAGGGATAATCGCCCTGAGCAAAGACC,0.725 ± 0.0977 log2FC
8,CTCGAGGATATCAAGATCTGGCCTCGGCATTCTAAAAGGAACCTCTAGCTAGCCGACTCACTATAGGGATAATCGCCCTGAGCAAAGACC,-0.358 ± 0.0968 log2FC
9,CTCGAGGATATCAAGATCTGGCCTCGGCGTGTTAAAAGGAACCTCTAGCTAGCCGACTCACTATAGGGATAATCGCCCTGAGCAAAGACC,1.46 ± 0.0736 log2FC
10,CTCGAGGATATCAAGATCTGGCCTCGGCCTGCTAAAAGGAACCTCTAGCTAGCCGACTCACTATAGGGATAATCGCCCTGAGCAAAGACC,0.179 ± 0.113 log2FC
11,CTCGAGGATATCAAGATCTGGCCTCGGCATTTTAACTGGAACCTCTAGCTAGCCGACTCACTATAGGGATAATCGCCCTGAGCAAAGACC,1.48 ± 0.0833 log2FC
12,CTCGAGGATATCAAGATCTGGCCTCGGCTCACCACGCGGAACCTCTAGCTAGCCGACTCACTATAGGGATAATCGCCCTGAGCAAAGACC,-1.05 ± 0.123 log2FC
13,CTCGAGGATATCAAGATCTGGCCTCGGCACTGTAAAAGGAACCTCTAGCTAGCCGACTCACTATAGGGATAATCGCCCTGAGCAAAGACC,1.95 ± 0.0803 log2FC
14,CTCGAGGATATCAAGATCTGGCCTCGGCGCGGTAAAAGGAACCTCTAGCTAGCCGACTCACTATAGGGATAATCGCCCTGAGCAAAGACC,0.513 ± 0.0756 log2FC
15,CTCGAGGATATCAAGATCTGGCCTCGGCTACGTAAAAGGAACCTCTAGCTAGCCGACTCACTATAGGGATAATCGCCCTGAGCAAAGACC,0.743 ± 0.0961 log2FC
16,CTCGAGGATATCAAGATCTGGCCTCGGCTTTTTACGCGGAACCTCTAGCTAGCCGACTCACTATAGGGATAATCGCCCTGAGCAAAGACC,2.08 ± 0.0867 log2FC
17,CTCGAGGATATCAAGATCTGGCCTCGGCATTTTAGGTGGAACCTCTAGCTAGCCGACTCACTATAGGGATAATCGCCCTGAGCAAAGACC,0.159 ± 0.111 log2FC
18,CTCGAGGATATCAAGATCTGGCCTCGGCCCGGTAAAAGGAACCTCTAGCTAGCCGACTCACTATAGGGATAATCGCCCTGAGCAAAGACC,0.409 ± 0.0951 log2FC
19,CTCGAGGATATCAAGATCTGGCCTCGGCATTTTAGACGGAACCTCTAGCTAGCCGACTCACTATAGGGATAATCGCCCTGAGCAAAGACC,-0.141 ± 0.116 log2FC
